From PubChem BioAssay
Calls of active or inactive are those of the source.

Key:
[1] = binders of probe aFSTL3 on microarray, primary screen, stem cell growth factor project, biochemical, small-molecule microarray, fluorescence 635/667 (AID 1064); details: higher = more signal;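 further: measures binding of the biotinylated anti-FSTL3 antibody to printed compounds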
[2] = binders from COS7 lysate, DM2A8 probe, primary screen, torsin A project, cell lysate, small-molecule microarray, fluorescence 635/667 (AID 1065); details: higher = more signal, COS7 lysate expressing mutant human TOR1A
[3] = binders of probe aFGF2 on microarray, primary screen, stem cell growth factor project, biochemical, small-molecule microarray, fluorescence 635/667 (AID 1067); details: higher = more signal;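 further: measures binding of biotinylated aFGF2 protein to printed compounds on slides; z-score merges feature fluorescence and signal-to-noise across triplicate slides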
[4] = binders of probe aFGF10 on microarray, primary screen, stem cell growth factor project, biochemical, small-molecule microarray, fluorescence 635/667 (AID 1071); details: higher = more signal;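 further: score merges 667 nm spot intensity and signal to noise from triplicate slides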
[5] = biological target: Neurogenic locus notch homolog protein 2 (Homo sapiens) (UniProt Q04721); test: Notch2 binders on small-molecule microarrays, primary screen, biochemical, small-molecule microarray, 635 nm fluorescence, stem cell growth factors (AID 1073); details: Notch2 binding, higher = more signal
[6] = biological target: Pro-neuregulin-1, membrane-bound isoform (Homo sapiens) (UniProt Q02297); test: NRG1 binders on small-molecule microarrays, primary screen, psychiatric disease protein project, biochemical, small-molecule microarray, fluorescence 635/667 (AID 1075); details: NRG1 binding, 635 nm fluorescence, higher = more signal;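 further: score combines 667 nm spot fluorescence with signal to noise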
[7] = test system: Neuregulin-1 EGF-like domain; test: binders of neuregulin-1 EGF-like domain, primary screen, biochemical, small-molecule microarray, 635 nm fluorescence (AID 1081); details: small-molecule microarray binding, higher = more signal;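 further: binding of the protein to compounds printed on small-molecule microarray slides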
[8] = FRG1 promoter luciferase signal modulators, primary screen, FRG1 inhibition for FSHD, cell-based, C2C12 myotubes, firefly/Renilla luciferase, luminescence (AID 1084); details: higher = more signal, called active from +8 up or from −8 down
[9] = binders of probe aFST on microarray, primary screen, stem cell growth factor project, biochemical, small-molecule microarray, fluorescence 635/667 (AID 1086); details: higher = more signal;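 further: score merges 667 nm fluorescence with signal-to-noise of each printed compound spot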
[10] = binders of probe aHhip on microarray, primary screen, stem cell growth factor project, biochemical, small-molecule microarray, fluorescence 635/667 (AID 1087); details: higher = more signal;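 further: score merges spot fluorescence at 667nm with spot signal to noise ratio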
[11] = test system: PRMT1 (protein arginine N-methyltransferase 1); test: PRMT1 binders on small-molecule microarrays, primary screen, biochemical, small-molecule microarray, 635 nm fluorescence (AID 1088); details: small-molecule microarray binding, higher = more signal;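 further: binding of Prmt1 protein to compounds spotted on small-molecule microarray slides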
[12] = yeast growth modulation, basal conditions, primary screen, YJM789 clinical isolate, OD600, 24 h (AID 1089);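 further: growth of clinical yeast isolate S. cerevisiae YJM 789 seeded 1000 cells per well; test concentration not given here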; details: S. cerevisiae YJM789 growth, higher = more signal, called active from +8 up or from −8 down
[13] = fission yeast growth modulation, primary screen, strain 972, OD600, 24 h, no modulator (AID 1090);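 further: basal condition with compound alone and no growth modifier present; test concentration not given here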; details: S. pombe 972 growth, higher = more signal, called active from +8 up or from −8 down
[14] = S. cerevisiae growth modulation with rapamycin, primary screen, strain BY4716, OD600, 96 h (AID 1091); details: higher = more signal, called active from +8 up or from −8 down; further: test concentration not given here
[15] = biological target: Torsin-1A-interacting protein 2 (Homo sapiens) (UniProt Q8NFQ8); test: LULL1 binders on small-molecule microarray, primary screen, cell lysate, human LULL1 lysate, 635/667 nm fluorescence (AID 1092); details: hLULL1 lysate binding, 635 nm fluorescence, higher = more signal;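 further: probe is lysate of COS7 cells overexpressing human LULL1; score merges per-feature 667 nm fluorescence with signal-to-noise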
[16] = E. coli growth modulation, two-sided OD650, primary screen, E. coli filamentation project, strain DRC41, 24 h (AID 1093); details: OD650, 24 h, higher = more signal, called active from +8 up or from −8 down;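 further: MC1000 strain lacking acrAB efflux and sulA so SOS filamentation is blocked; test concentration not given here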
[17] = small-molecule microarray binders of probe aLefty2, primary screen, biochemical, biotinylated probe, 635/667 nm fluorescence (AID 1094); details: higher = more signal;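 further: score merges spot fluorescence near 667 nm with spot signal-to-noise ratio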
[18] = test system: Noggin (protein binding on small-molecule microarray); test: Noggin binders on small-molecule microarray, primary screen, biochemical, 635/667 nm fluorescence (AID 1095); details: 635 nm fluorescence, higher = more signal;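 further: score merges 667 nm feature fluorescence with signal to noise over triplicate slides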
[19] = biological target: Neurogenic locus notch homolog protein 3 (Homo sapiens) (UniProt Q9UM47); test: NOTCH3 binders on small-molecule microarray, primary screen, biochemical, 635/667 nm fluorescence (AID 1096); details: NOTCH3 binding, 635 nm fluorescence, higher = more signal
[20] = small-molecule microarray binders of probe aEGFR, primary screen, biochemical, biotinylated probe, 635/667 nm fluorescence (AID 1097); details: higher = more signal;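 further: probe is a biotinylated anti-EGFR antibody binding compounds printed on slides; score combines fluorescence near 667 nm and signal to noise of each spot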

Sequence of Pro-neuregulin-1, membrane-bound isoform (Homo sapiens) (Q02297 whole entry, looked up, the tested form may be a part, canonical isoform): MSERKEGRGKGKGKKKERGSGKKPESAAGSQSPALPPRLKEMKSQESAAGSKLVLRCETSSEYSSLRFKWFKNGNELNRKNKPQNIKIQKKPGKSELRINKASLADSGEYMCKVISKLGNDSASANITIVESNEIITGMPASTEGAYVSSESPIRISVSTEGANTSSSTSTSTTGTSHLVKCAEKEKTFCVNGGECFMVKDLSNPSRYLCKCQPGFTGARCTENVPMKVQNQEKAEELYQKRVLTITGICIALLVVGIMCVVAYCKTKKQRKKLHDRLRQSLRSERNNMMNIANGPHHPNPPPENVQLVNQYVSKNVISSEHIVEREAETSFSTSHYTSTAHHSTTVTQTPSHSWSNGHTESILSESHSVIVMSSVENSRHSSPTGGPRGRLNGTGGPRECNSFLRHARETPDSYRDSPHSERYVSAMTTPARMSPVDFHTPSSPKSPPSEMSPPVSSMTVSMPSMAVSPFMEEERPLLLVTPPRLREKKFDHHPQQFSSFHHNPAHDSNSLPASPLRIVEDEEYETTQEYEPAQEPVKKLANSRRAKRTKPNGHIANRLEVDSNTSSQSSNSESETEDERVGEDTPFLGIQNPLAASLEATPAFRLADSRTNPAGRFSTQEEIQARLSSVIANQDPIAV
Sequence of Neurogenic locus notch homolog protein 2 (Homo sapiens) (Q04721 whole entry, looked up, canonical isoform): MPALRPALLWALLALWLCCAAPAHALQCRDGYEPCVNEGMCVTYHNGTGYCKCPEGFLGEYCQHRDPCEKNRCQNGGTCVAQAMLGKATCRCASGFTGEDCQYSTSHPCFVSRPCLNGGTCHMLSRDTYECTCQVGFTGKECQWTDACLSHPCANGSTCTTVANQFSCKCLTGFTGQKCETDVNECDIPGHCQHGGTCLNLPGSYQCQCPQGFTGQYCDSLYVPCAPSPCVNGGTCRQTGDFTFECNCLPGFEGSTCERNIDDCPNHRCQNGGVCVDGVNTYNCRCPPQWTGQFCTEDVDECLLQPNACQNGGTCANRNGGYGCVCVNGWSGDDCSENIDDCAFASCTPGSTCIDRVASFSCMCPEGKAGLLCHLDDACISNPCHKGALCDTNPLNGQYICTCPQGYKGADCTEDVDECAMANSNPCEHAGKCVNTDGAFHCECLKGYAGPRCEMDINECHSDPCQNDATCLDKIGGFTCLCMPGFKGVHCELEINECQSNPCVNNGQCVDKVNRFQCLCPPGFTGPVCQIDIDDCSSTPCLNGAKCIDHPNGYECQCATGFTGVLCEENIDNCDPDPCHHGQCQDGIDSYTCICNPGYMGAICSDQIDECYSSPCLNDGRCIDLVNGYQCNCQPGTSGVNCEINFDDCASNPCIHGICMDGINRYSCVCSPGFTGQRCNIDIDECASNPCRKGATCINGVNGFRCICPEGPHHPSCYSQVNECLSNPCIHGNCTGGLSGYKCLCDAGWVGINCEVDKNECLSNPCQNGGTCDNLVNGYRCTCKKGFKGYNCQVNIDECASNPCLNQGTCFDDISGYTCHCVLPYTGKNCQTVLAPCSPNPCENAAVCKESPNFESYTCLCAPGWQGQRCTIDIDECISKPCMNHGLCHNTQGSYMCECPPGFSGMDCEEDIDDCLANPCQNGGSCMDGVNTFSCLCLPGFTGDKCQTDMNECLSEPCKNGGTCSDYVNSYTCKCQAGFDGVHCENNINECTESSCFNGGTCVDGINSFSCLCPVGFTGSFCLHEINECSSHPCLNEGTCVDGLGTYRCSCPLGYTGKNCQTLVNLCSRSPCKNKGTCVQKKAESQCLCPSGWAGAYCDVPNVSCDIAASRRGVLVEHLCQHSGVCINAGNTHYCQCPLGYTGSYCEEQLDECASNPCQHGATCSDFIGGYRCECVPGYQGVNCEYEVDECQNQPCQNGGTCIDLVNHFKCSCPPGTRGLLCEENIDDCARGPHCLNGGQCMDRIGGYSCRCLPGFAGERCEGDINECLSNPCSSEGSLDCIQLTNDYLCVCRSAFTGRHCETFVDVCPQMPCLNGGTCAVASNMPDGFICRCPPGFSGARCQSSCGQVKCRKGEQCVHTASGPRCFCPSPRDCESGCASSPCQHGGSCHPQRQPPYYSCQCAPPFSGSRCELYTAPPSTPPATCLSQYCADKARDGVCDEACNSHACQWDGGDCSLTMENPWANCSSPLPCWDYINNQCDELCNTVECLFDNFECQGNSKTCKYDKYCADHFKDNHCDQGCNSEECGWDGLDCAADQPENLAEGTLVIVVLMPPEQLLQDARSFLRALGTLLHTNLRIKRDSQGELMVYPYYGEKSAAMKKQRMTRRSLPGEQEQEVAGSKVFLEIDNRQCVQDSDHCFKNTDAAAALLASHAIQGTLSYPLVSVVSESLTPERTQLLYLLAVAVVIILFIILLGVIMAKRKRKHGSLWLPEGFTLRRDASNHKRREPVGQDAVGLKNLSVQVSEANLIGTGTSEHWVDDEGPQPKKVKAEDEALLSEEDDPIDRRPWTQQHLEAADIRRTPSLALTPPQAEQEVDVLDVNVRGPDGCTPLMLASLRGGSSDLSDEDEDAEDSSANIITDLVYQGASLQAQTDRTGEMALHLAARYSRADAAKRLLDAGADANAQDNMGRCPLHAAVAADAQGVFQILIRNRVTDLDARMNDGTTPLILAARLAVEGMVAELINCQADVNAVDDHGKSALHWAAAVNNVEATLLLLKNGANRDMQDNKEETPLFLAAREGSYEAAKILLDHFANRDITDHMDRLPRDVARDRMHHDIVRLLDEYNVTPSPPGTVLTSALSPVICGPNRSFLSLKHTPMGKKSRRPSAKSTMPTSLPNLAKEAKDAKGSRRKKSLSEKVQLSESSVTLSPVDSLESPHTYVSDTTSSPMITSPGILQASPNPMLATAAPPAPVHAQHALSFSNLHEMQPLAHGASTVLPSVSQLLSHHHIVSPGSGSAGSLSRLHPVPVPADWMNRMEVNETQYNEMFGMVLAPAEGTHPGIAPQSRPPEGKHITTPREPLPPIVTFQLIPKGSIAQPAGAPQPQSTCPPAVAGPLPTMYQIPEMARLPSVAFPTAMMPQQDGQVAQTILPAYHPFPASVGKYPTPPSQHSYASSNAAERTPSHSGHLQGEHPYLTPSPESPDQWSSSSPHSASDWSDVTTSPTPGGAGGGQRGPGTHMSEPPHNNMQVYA
Sequence of Torsin-1A-interacting protein 2 (Homo sapiens) (Q8NFQ8 whole entry, looked up): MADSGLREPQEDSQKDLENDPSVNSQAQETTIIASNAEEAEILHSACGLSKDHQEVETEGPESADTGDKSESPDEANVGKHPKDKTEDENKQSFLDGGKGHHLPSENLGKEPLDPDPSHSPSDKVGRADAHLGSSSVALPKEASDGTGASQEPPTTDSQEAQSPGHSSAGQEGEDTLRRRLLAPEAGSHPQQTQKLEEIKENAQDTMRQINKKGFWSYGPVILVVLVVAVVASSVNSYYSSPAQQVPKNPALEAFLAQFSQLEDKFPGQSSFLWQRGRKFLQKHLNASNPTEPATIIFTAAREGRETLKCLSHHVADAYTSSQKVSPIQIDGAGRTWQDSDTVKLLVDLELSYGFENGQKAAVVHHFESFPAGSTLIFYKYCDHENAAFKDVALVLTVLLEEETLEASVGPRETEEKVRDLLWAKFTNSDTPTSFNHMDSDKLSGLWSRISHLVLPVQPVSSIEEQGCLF

CCCCC(=C=CC[C@H](O)c1ccc(OCCO)cc1)C[C@H](O)c1cc(Cl)cc(Cl)c1O
composite z-score [1]: -0.268 | composite z-score [2]: 0.092 | composite z-score [3]: -0.186 | composite z-score [4]: 0.214 | composite z-score [5]: 0.323 | composite z-score [6]: 1.05 | composite z-score [7]: 0.965 | z-score [8]: -2 (inactive) | composite z-score [9]: 0.236 | composite z-score [10]: -0.264 | composite z-score [11]: 1.18 | z-score [12]: 0.294 (inactive) | z-score [13]: -3.5 (inactive) | z-score [14]: -0.15 (inactive) | composite z-score [15]: 1.54 | z-score [16]: 0.0374 (inactive) | composite z-score [17]: -0.192 | composite z-score [18]: 0.563 | composite z-score [19]: 0.62 | composite z-score [20]: -0.183

COCCOC(=O)N1C(=O)[C@@]2(c3ccccc31)[C@H](c1ccccc1OCCO)N1[C@H](c3ccccc3)[C@H](c3ccccc3)OC(=O)[C@H]1[C@@H]2C(=O)N1CCCCCCC1
composite z-score [1]: 4.11 | composite z-score [2]: 2.32 | composite z-score [3]: 0.959 | composite z-score [4]: 1.32 | composite z-score [5]: 1.78 | composite z-score [6]: 2.25 | composite z-score [7]: 1.39 | z-score [8]: -3.81 (inactive) | composite z-score [9]: 3.36 | composite z-score [10]: 2.53 | composite z-score [11]: 1.54 | z-score [12]: 1.3 (inactive) | z-score [13]: 1.35 (inactive) | z-score [14]: 5.52 (inactive) | composite z-score [15]: 4.47 | z-score [16]: -0.489 (inactive) | composite z-score [17]: 1.97 | composite z-score [18]: 1.78 | composite z-score [19]: 1 | composite z-score [20]: 1.48

COCCOC(=O)N1C(=O)[C@@]2(c3cc(C#CC4=CCCCC4)ccc31)[C@H](C(=O)N1CCCCCCC1)[C@H]1C(=O)O[C@H](c3ccccc3)[C@H](c3ccccc3)N1[C@@H]2c1ccc(OCCO)cc1
composite z-score [1]: 1.77 | composite z-score [2]: 0.399 | composite z-score [3]: 0.316 | composite z-score [4]: 0.5 | composite z-score [5]: 0.891 | composite z-score [6]: 0.455 | composite z-score [7]: 1.1 | z-score [8]: 1.06 (inactive) | composite z-score [9]: 1.36 | composite z-score [10]: 0.739 | composite z-score [11]: 1.22 | z-score [12]: 0.175 (inactive) | z-score [13]: -0.534 (inactive) | z-score [14]: 1.62 (inactive) | composite z-score [15]: 0.973 | z-score [16]: -0.909 (inactive) | composite z-score [17]: 0.726 | composite z-score [18]: 1.52 | composite z-score [19]: 1.06 | composite z-score [20]: 0.265

CN1C(=O)C2C=CC(C(O)c3ccc(I)cc3)N(Nc3ccccc3)C2C1=O (stereo not given)
composite z-score [1]: 0.131 | composite z-score [2]: 0.238 | composite z-score [3]: 0.0253 | composite z-score [4]: 0.846 | composite z-score [5]: 1.26 | composite z-score [6]: 1.56 | composite z-score [7]: 1.24 | z-score [8]: 0.266 (inactive) | composite z-score [9]: 0.942 | composite z-score [10]: 0.142 | composite z-score [11]: 1.27 | z-score [12]: -0.228 (inactive) | z-score [13]: -0.504 (inactive) | z-score [14]: 0.768 (inactive) | composite z-score [15]: 2.99 | z-score [16]: -1.78 (inactive) | composite z-score [17]: 0.107 | composite z-score [18]: -0.111 | composite z-score [19]: 1.09 | composite z-score [20]: 0.0778

C[C@]1(C(=O)NCC(F)(F)F)c2ccccc2C(=O)N(Cc2ccccc2)[C@H]1c1ccc(CO)cc1
composite z-score [1]: 0.472 | composite z-score [2]: -1.34 | composite z-score [3]: -0.167 | composite z-score [4]: -0.358 | composite z-score [5]: -1.52 | composite z-score [6]: 0.794 | composite z-score [7]: 0.711 | z-score [8]: -1.48 (inactive) | composite z-score [9]: -0.0961 | composite z-score [10]: -0.0003 | composite z-score [11]: -0.604 | z-score [12]: 0.724 (inactive) | z-score [13]: 0.645 (inactive) | z-score [14]: -0.0993 (inactive) | composite z-score [15]: 1.57 | z-score [16]: 0.855 (inactive) | composite z-score [17]: -0.0478 | composite z-score [18]: -1.45 | composite z-score [19]: -1.21 | composite z-score [20]: -0.162

CCC(CC)C(O)C1C=CC2C(=O)N(c3ccccc3)C(=O)C2N1Nc1ccc([N+](=O)[O-])cc1 (stereo not given)
composite z-score [1]: 0.453 | composite z-score [2]: -0.0903 | composite z-score [3]: 0.22 | composite z-score [4]: 0.848 | composite z-score [5]: 1.56 | composite z-score [6]: 1.07 | composite z-score [7]: 1.26 | z-score [8]: -1.91 (inactive) | composite z-score [9]: 0.944 | composite z-score [10]: 0.327 | composite z-score [11]: 1.53 | z-score [12]: -0.255 (inactive) | z-score [13]: 1.27 (inactive) | z-score [14]: 1.28 (inactive) | composite z-score [15]: 3 | z-score [16]: -0.27 (inactive) | composite z-score [17]: 0.323 | composite z-score [18]: 0.0809 | composite z-score [19]: 1.07 | composite z-score [20]: 0.277

CC(=O)NCCCC[C@@H]1NC(=O)[C@@H]2C[C@H](C(=O)NCCCCCCN)[C@H](c3cccc(OCCO)c3)N2C1=O
composite z-score [1]: 0.501 | composite z-score [2]: 0.43 | composite z-score [3]: -0.0336 | composite z-score [4]: 0.281 | composite z-score [5]: -0.149 | composite z-score [6]: 1.63 | composite z-score [7]: 1.08 | z-score [8]: 2.15 (inactive) | composite z-score [9]: -0.0064 | composite z-score [10]: -0.0296 | composite z-score [11]: 0.858 | z-score [12]: 0.119 (inactive) | z-score [13]: -0.646 (inactive) | z-score [14]: -0.831 (inactive) | composite z-score [15]: 2.3 | z-score [16]: -0.314 (inactive) | composite z-score [17]: -0.0554 | composite z-score [18]: 0.271 | composite z-score [19]: -0.239 | composite z-score [20]: -0.175

CC(=O)n1cc(C(O)C2C=CC3C(=O)N(c4ccccc4)C(=O)C3N2Nc2ccc(C(C)C)cc2)c2ccccc21 (stereo not given)
composite z-score [1]: 0.657 | composite z-score [2]: 0.249 | composite z-score [3]: 0.125 | composite z-score [4]: 0.899 | composite z-score [5]: 1.55 | composite z-score [6]: 1.95 | composite z-score [7]: 1.15 | z-score [8]: -0.833 (inactive) | composite z-score [9]: 1.07 | composite z-score [10]: -0.0645 | composite z-score [11]: 1.22 | z-score [12]: -0.314 (inactive) | z-score [13]: 0.713 (inactive) | z-score [14]: 0.0496 (inactive) | composite z-score [15]: 3.27 | z-score [16]: -0.811 (inactive) | composite z-score [17]: 0.353 | composite z-score [18]: -0.706 | composite z-score [19]: 1.04 | composite z-score [20]: 0.0786

COCC(=C=CC[C@@H](O)c1ccc(OCCO)cc1)CCO
composite z-score [1]: -0.394 | composite z-score [2]: 1.19 | composite z-score [3]: -0.0861 | composite z-score [4]: 0.115 | composite z-score [5]: -0.0206 | composite z-score [6]: 1.45 | composite z-score [7]: 0.745 | z-score [8]: 1.67 (inactive) | composite z-score [9]: 0.17 | composite z-score [10]: -0.249 | composite z-score [11]: 0.271 | z-score [12]: 0.177 (inactive) | z-score [13]: 0.0708 (inactive) | z-score [14]: -0.18 (inactive) | composite z-score [15]: 1.73 | z-score [16]: 0.802 (inactive) | composite z-score [17]: -0.132 | composite z-score [18]: 0.913 | composite z-score [19]: 0.622 | composite z-score [20]: -0.125

COc1ccc([Si](C)(C)[C@H]2[C@H](CC(=O)N3Cc4ccccc4C[C@H]3CO)O[C@@]3(C(=O)N(Cc4ccc(N5C(=O)c6cccc7cccc5c67)cc4)c4ccccc43)[C@@H]2C)cc1
composite z-score [1]: -0.0494 | composite z-score [2]: 0.245 | composite z-score [3]: -0.0953 | composite z-score [4]: 0.329 | composite z-score [5]: 0.393 | composite z-score [6]: 1.73 | composite z-score [7]: 1.17 | z-score [8]: -4.44 (inactive) | composite z-score [9]: 1.07 | composite z-score [10]: 0.61 | composite z-score [11]: 1.56 | z-score [12]: -0.823 (inactive) | z-score [13]: 1.17 (inactive) | z-score [14]: 2.88 (inactive) | composite z-score [15]: 2.7 | z-score [16]: 0.489 (inactive) | composite z-score [17]: -0.178 | composite z-score [18]: 1.14 | composite z-score [19]: 1.15 | composite z-score [20]: -0.027
